High-throughput results (PubChem BioAssay)
697 NFkB inh – inhibitors of PMA/ionomycin-induced NF-kB reporter, 697 cells, primary screen, B-cell NF-kB inhibitor project, cell-based, luminescence, uHTS | 697 B-cell NF-kB luciferase reporter, 16 h | inhibition, % at 4 µM | 330,000 compounds, 0.33% hits; in the data active means inhibition above about 35%
SMARCA2 activ – SMARCA2 (BRM) function activators, primary screen, cell-based, luminescence, high throughput. MG213 cells, MMTV-luciferase reporter, dexamethasone, overnight. 370,000 compounds, 1% hits. AID 652017, 2013. activation, % at 9.1 µM; in the data active means activation above about 7.8%
Gli-Sufu block – Gli-Sufu pathway antagonists, primary screen, luciferase luminescence, Sufu-KO-LIGHT cells, uHTS | Sufu-KO-LIGHT fibroblasts, Gli luciferase reporter luminescence | inhibition, % at 5 µM | 340,000 compounds, 0.74% hits;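 active means inhibition above about 55%, limit read from the data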
esBAF inh – Bmi1 luciferase reporter increase in mESCs, primary screen, esBAF inhibitor project, mouse ES cells, Bmi1 luciferase knock-in, single point. 350,000 compounds, 2% hits. reporter increase, % at 12.5 µM. AID 602393, 2012. 24 h; 100% = twice the neutral-well signal; in the data active means activation above about 40%; inconclusive means no clear call, values can overlap the other calls;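 further: a rise in the Bmi1 reporter signal indicates esBAF inhibition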
Jurkat NFkB inh – inhibitors of induced NF-kB luciferase reporter, primary screen, TCR NF-kB activation inhibitor project, cell-based, luminescence, uHTS; inhibition, % at 4 µM; 330,000 compounds, 0.53% hits; Jurkat, PMA/ionomycin-induced NF-kB luciferase reporter; in the data active means inhibition above about 50%
Ring1 derepress – Ring1 mRNA increase in mouse ESCs, confirmation, esBAF inhibitor project, cell-based, mouse ESC, RT-qPCR, cherry-pick; shares compounds with esBAF inh; mouse ESC E14, Ring1 mRNA RT-qPCR fold change; fold change at 33 µM; 550 tested, under 10 active; AID 743176, 2013;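 active means Ring1 gene expression raised more than 2-fold over untreated cells in both replicates at either tested dose; inconclusive means only one replicate above 2-fold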;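 further: Ring1 transcript normalised to actin housekeeping signal by TaqMan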
esBAF Fgf4 qPCR – Fgf4 mRNA decrease in mouse ESCs, confirmation, esBAF inhibitor project, cell-based, mouse ESC, RT-qPCR, cherry-pick. Fgf4 expression fold change at 33 µM. AID 743177, 2013. shares compounds with esBAF inh. 550 compounds, 4% hits. mouse ESC E14, Fgf4 mRNA qPCR fold change; active compounds read low;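 active means Fgf4 expression under 0.8 fold of control in both repeat measurements at one or both tested doses; inconclusive means under 0.8 fold in just a single repeat measurement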;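 further: Fgf4 transcript normalised to actin in duplex TaqMan qPCR; cells exposed to compound for 24 h before lysis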
Bmi1 derepress – esBAF inhibition via Bmi1 de-repression, confirmation, cell-based, RT-qPCR, mouse ESC, single point, cherry-pick; mouse ESE14 ES cells, Bmi1 mRNA qPCR fold; active compounds read high; fold change at 33 µM; 550 tested, under 10 active; shares compounds with esBAF inh;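 active means Bmi1 expression fold change above 6 at either tested concentration, seen in replicate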;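 further: higher fold means more Bmi1 de-repression and stronger esBAF inhibition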
A549 tox SP – A549 cell cytotoxicity, cytotoxicity control, plate reader, single point, cherry-pick; shares compounds with esBAF inh; cell viability change % (negative = cytotoxic), % at 25 µM, hits read low; 550 tested, under 10 active; AID 743188, 2013; call rule not given here
HepG2 tox SP – HepG2 cell cytotoxicity, cytotoxicity control, plate reader, single point, cherry-pick; active compounds read low; AID 743189, 2013; activity change, negative = inhibition, % at 25 µM; shares compounds with esBAF inh; 550 compounds, 4% hits; in the data active means activity change below about -50%
HEK293 cytotox SP – HEK293 cell cytotoxicity, cytotoxicity control, plate reader, single point, cherry-pick. 550 compounds, 3% hits. shares compounds with esBAF inh. activity change, negative = inhibition, % at 25 µM, hits read low; in the data active means activity change below about -38%, passing the limit was not always enough
Hits are given with their value. The list is not random: actives were taken first. Their share in the collection is about 3.3%.

How did CCOc1cc(S(=O)(=O)NCc2cccs2)ccc1Cl do in these assays?
697 NFkB inh: inactive; SMARCA2 activ: inactive; Gli-Sufu block: inactive; esBAF inh: inactive; Jurkat NFkB inh: inactive

What do the screens show for `COc1cc(C2Nc3cc(Cl)c(S(N)(=O)=O)cc3S(=O)(=O)N2)ccc1OCc1ccccc1` (configuration not stated)?
697 NFkB inh: inactive; SMARCA2 activ: inactive; Gli-Sufu block: inactive; esBAF inh: inconclusive; Jurkat NFkB inh: inactive; Ring1 derepress: inactive; esBAF Fgf4 qPCR: inactive; Bmi1 derepress: inactive; A549 tox SP: inactive; HepG2 tox SP: -51.3; HEK293 cytotox SP: inactive

How did O=C(C[C@H]1C=C[C@H](NS(=O)(=O)c2ccc(F)cc2)[C@H](CO)O1)NCc1ccc(Cl)c(Cl)c1 do in these assays?
esBAF inh: inactive

What do the screens show for `CCC(=O)Nc1ccc(NC(=O)c2cccc(OC)c2)nc1`?
697 NFkB inh: inactive; SMARCA2 activ: inactive; Gli-Sufu block: inactive; esBAF inh: inactive; Jurkat NFkB inh: inactive

How did O=C(CCc1nnc(CCc2c[nH]c3ccccc23)o1)NC1CCC1 do in these assays?
697 NFkB inh: inactive; SMARCA2 activ: inactive; Gli-Sufu block: inactive; esBAF inh: 66; Jurkat NFkB inh: inactive; Ring1 derepress: inactive; esBAF Fgf4 qPCR: inactive; Bmi1 derepress: inactive; A549 tox SP: inactive; HepG2 tox SP: inactive; HEK293 cytotox SP: inactive

How did CC1CCc2sc(C(=O)NC3CCCCC3)cc2C1 (configuration not stated) do in these assays?
697 NFkB inh: inactive; SMARCA2 activ: inactive; Gli-Sufu block: inactive; esBAF inh: 75; Jurkat NFkB inh: inactive; Ring1 derepress: inactive; esBAF Fgf4 qPCR: inactive; Bmi1 derepress: inactive; A549 tox SP: inactive; HepG2 tox SP: inactive; HEK293 cytotox SP: inactive

What do the screens show for `CC(=O)NC[C@@H]1[C@H](c2ccc(-c3ccccc3)cc2)[C@@H](CO)N1C(=O)C1CC1`?
esBAF inh: inactive

What do the screens show for `O=C(NC[C@H]1[C@@H](c2ccccc2)[C@@H](CO)N1Cc1ccccn1)C1CC1`?
esBAF inh: inactive

How did CC(C)CN=c1cc(-c2ccccc2)oc2ccc(Cl)cc12 do in these assays?
697 NFkB inh: inactive; SMARCA2 activ: inactive; Gli-Sufu block: inactive; esBAF inh: 54; Jurkat NFkB inh: inactive; Ring1 derepress: inactive; esBAF Fgf4 qPCR: inconclusive; Bmi1 derepress: 6.9; A549 tox SP: inactive; HepG2 tox SP: inactive; HEK293 cytotox SP: inactive

Results for COc1cc(/C=C/c2ccccc2)cc(OC)c1 ?
SMARCA2 activ: inactive; Gli-Sufu block: inactive; esBAF inh: 68; Ring1 derepress: inactive; esBAF Fgf4 qPCR: inactive; Bmi1 derepress: inactive; A549 tox SP: inactive; HepG2 tox SP: inactive; HEK293 cytotox SP: inactive

What do the screens show for `C[C@@H]1CCCCO[C@@H](CN(C)C(=O)Nc2ccc(F)cc2)[C@H](C)CN([C@H](C)CO)C(=O)c2cc(NS(C)(=O)=O)ccc2O1`?
esBAF inh: inactive

What do the screens show for `COc1ccc(S(=O)(=O)Nc2ccc3c(c2)CC(=O)N([C@@H](C)CO)C[C@@H](C)[C@@H](CN(C)S(=O)(=O)c2ccc(Cl)cc2)O3)cc1`?
esBAF inh: inactive

Results for NNC(=O)c1cccc(COc2ccccc2Br)c1 ?
697 NFkB inh: inactive; SMARCA2 activ: inactive; Gli-Sufu block: inactive; esBAF inh: inactive; Jurkat NFkB inh: inactive
